Several values for one entry are separate records, joined by “and”; a condition that tells them apart may be missing. Equal entries are not always repeated. Structures can show the parent of a compound that is named as a salt.
Legend:
Assay in all cases: cell viability relative to vehicle control; higher = less cytotoxic
Conditions in all cases: 10 µM
K562 = tested on: K562
Procedure, shortened: (§1)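 Four leukaemia lines, as CRISPR-edited mutant clones and isogenic wild-type clones, were tested against Selleck bioactive, kinase and epigenetic probe libraries after removal of identity-inconsistent compounds. Cells were exposed to a single 10 µM dose for 48 h, and CellTiter-Glo luminescence was then read. Viability was calculated relative to the on-plate vehicle control.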

MARIMO = tested on: MARIMO
Procedure, shortened: as §1

MOLM14 = tested on: MOLM14
Procedure, shortened: as §1

OCI-AML2 = tested on: OCI-AML2
Procedure, shortened: as §1

| Compound | cell viability (K562; SRSF2 genotype: SRSF2 P95H/wt) | cell viability (K562; SRSF2 genotype: SRSF2 wt/wt) | cell viability (MARIMO; SRSF2 genotype: SRSF2 P95H/wt) | cell viability (MARIMO; SRSF2 genotype: SRSF2 wt/wt) | cell viability (MOLM14; SRSF2 genotype: SRSF2 P95H/wt) | cell viability (MOLM14; SRSF2 genotype: SRSF2 wt/wt) | cell viability (OCI-AML2; SRSF2 genotype: P95H/wt) | cell viability (OCI-AML2; SRSF2 genotype: wt/wt) |
| --- | --- | --- | --- | --- | --- | --- | --- | --- |
| COc1cc2c(cc1O)CC[C@@H]1[C@@H]2CC[C@]2(C)[C@@H](O)CC[C@@H]12 [2-Methoxyestradiol] | 14% and 27.1% | 29.9% | 10.4% | 10.9% | 7.93% | 2.27% | 6.68% | 13.6% |
| Cc1cc(O)cc(O)c1 [Orcinol] | 110% and 104% | 104% | 100% | 98.8% | 113% | 107% | 98.7% | 107% |
| CC1(C)CC[C@]2(C(=O)O)[C@H](O)C[C@]3(C)C(=CC[C@@H]4[C@@]5(C)CC[C@H](O)C(C)(C)[C@@H]5CC[C@]43C)[C@H]2C1 [Echinocystic acid] | 93.8% and 87.5% | 89% | 87.1% | 99.2% | 85.1% | 90.4% | 82.8% | 94.6% |
| C[C@@H]1CC(=O)Nc2cccc(-c3ccc4c(c3)c(-c3cnn(C)c3)nn4C)c2N1 | 80.2% and 77.7% | 81.6% | 55.1% | 49.1% | 32.5% | 35.8% | 32.6% | 47.2% |
| CCCCOCc1ccc(O)c(OC)c1 [Vanillyl Butyl Ether] | 98.9% and 92.9% | 101% | 97.6% | 106% | 98.8% | 101% | 93.1% | 109% |
| CC(C)=CCC[C@](C)(O)[C@H]1CC[C@]2(C)[C@@H]1[C@H](O)C[C@@H]1[C@@]3(C)CC[C@H](O[C@@H]4O[C@H](CO)[C@@H](O)[C@H](O)[C@H]4O[C@@H]4O[C@H](CO)[C@@H](O)[C@H](O)[C@H]4O)C(C)(C)[C@@H]3CC[C@]12C [20S-Ginsenoside Rg3] | 107% and 97.7% | 101% | 108% | 108% | 101% | 102% | 105% | 104% |
| CCCCC[C@H](O)CC(=O)CCc1ccc(O)c(OC)c1 [6-Gingerol] | 87.8% and 85.7% | 82.9% | 86.8% | 98.7% | 90.6% | 95.5% | 90.9% | 81.8% |
| CC1=CCC[C@H](C)C(=O)C[C@@H](C(C)C)C(=O)C1 [Curdione] | 93.2% and 88.9% | 83.8% | 93.8% | 90.8% | 91.2% | 87.5% | 91% | 87.2% |
| NC(=O)c1ccc(OCCCN2CC3CCCC3C2)cc1 (stereo unspecified) | 102% and 107% | 104% | 106% | 98% | 100% | 101% | 114% | 98% |
| CN(CCOc1ccc(NS(C)(=O)=O)cc1)CCc1ccc(NS(C)(=O)=O)cc1 [Dofetilide (Tikosyn)] | 97.8% and 97% | 101% | 97% | 104% | 95.8% | 101% | 99% | 107% |
| CN1CC(=O)N2[C@H](c3ccc4c(c3)OCO4)c3[nH]c4ccccc4c3C[C@@H]2C1=O [Tadalafil (Cialis)] | 101% and 99.7% | 106% | 98.5% | 105% | 97.3% | 99.8% | 103% | 108% |
| Cc1ccc(C(=O)Nc2ccc(Oc3cc4cnn(C)c4cc3-c3cn[nH]c3)c(F)c2)c(=O)n1-c1ccc(F)cc1 | 82.9% and 87.4% | 87.2% | 88.5% | 103% | 8.56% | 12.4% | 27.6% | 31.6% |
| CCCCC(C)(O)C/C=C/[C@H]1[C@H](O)CC(=O)[C@@H]1CCCCCCC(=O)OC (mixture of isomers) [Misoprostol] | 89.4% and 78.1% | 84.4% | 82.6% | 79% | 83.5% | 80.2% | 89.2% | 84% |
| CN(C)CCC=C1c2ccccc2C(C)(C)c2ccccc21 [Melitracen hydrochloride] | 68.2% and 69.9% | 82.3% | 62.9% | 69.7% | 63.8% | 77.6% | 61.3% | 65.3% |
| O=c1cc(N2CCOCC2)oc2c(-c3ccccc3)cccc12 | 76.7% and 86.9% | 91.8% | 66.6% | 64.8% | 51.5% | 45.6% | 47.5% | 49.4% |
| C=CC(=O)Nc1cccc(Oc2nc(Nc3ccc(N4CCN(C)CC4)cc3)ncc2Cl)c1 | 19.3% and 33.1% | 34.2% | 29.4% | 18.8% | -0.04% | -0.03% | 0.39% | 5.07% |
| CCCCCCCCCCCC1=C(O)C(=O)C=C(O)C1=O [Embelin] | 91.7% and 88.2% | 85.5% | 90.3% | 98.8% | 90.9% | 91.9% | 89.3% | 94.6% |
| C#C[C@]1(OC(C)=O)CC[C@H]2[C@@H]3CCC4=C[C@@H](OC(C)=O)CC[C@@H]4[C@H]3CC[C@@]21C [Ethynodiol diacetate] | 78.7% and 88.6% | 80.7% | 51.5% | 46.5% | 63.6% | 78.8% | 30.3% | 36.3% |
| Cc1ccc(O)c([C@H](CCN(C(C)C)C(C)C)c2ccccc2)c1 [Tolterodine tartrate (Detrol LA)] | 80.3% and 94% | 87.2% | 75.7% | 81.6% | 70% | 83.4% | 88.6% | 84% |

| Compound | cell viability (K562; SRSF2 genotype: SRSF2 P95H/wt) | cell viability (K562; SRSF2 genotype: SRSF2 wt/wt) | cell viability (MARIMO; SRSF2 genotype: SRSF2 P95H/wt) | cell viability (MARIMO; SRSF2 genotype: SRSF2 wt/wt) | cell viability (MOLM14; SRSF2 genotype: SRSF2 P95H/wt) | cell viability (MOLM14; SRSF2 genotype: SRSF2 wt/wt) | cell viability (OCI-AML2; SRSF2 genotype: P95H/wt) | cell viability (OCI-AML2; SRSF2 genotype: wt/wt) |
| --- | --- | --- | --- | --- | --- | --- | --- | --- |
| CC(=O)N1CCN(c2ccc(OCC3COC(Cn4ccnc4)(c4ccc(Cl)cc4Cl)O3)cc2)CC1 (stereo unspecified) [Ketoconazole] | 56.2% and 70.5% | 62.4% | 34.9% | 26.1% | 40.9% | 26.2% | 32% | 30.8% |
| C=CC(C)(O)CCC=C(C)C (stereo unspecified) [Linalool] | 100% and 105% | 107% | 101% | 105% | 103% | 104% | 109% | 97.4% |
| O=C(O)COCCN1CCN(C(c2ccccc2)c2ccc(Cl)cc2)CC1 (stereo unspecified) [Cetirizine Dihydrochloride] | 94.7% and 100% | 98.7% | 95% | 93.1% | 94.2% | 100% | 103% | 101% |
| CC(C)[C@H]1C(=O)N[C@@H](CCCNC(=N)N)C(=O)NCC(=O)N[C@@H](CC(=O)O)C(=O)N[C@H](Cc2ccccc2)C(=O)N1C [Cilengitide trifluoroacetate] | 98.5% and 105% | 101% | 102% | 99.1% | 103% | 99.5% | 104% | 109% |
| CNc1nc(Nc2cnn(C3CCN(C4COC4)CC3F)c2Cl)ncc1C(F)(F)F (stereo unspecified) | 89.6% and 89% | 91.7% | 76.2% | 80.1% | 38.2% | 36.4% | 46.3% | 47.6% |
| Nc1ncnc2c1ncn2[C@@H]1O[C@H](CO)C[C@H]1O [Cordycepin] | 94.3% and 102% | 89.3% | 90.4% | 99% | 102% | 102% | 94.1% | 112% |
| CO/N=C(\C(=O)N[C@@H]1C(=O)N2C(C(=O)O)=C(CSC(=O)c3ccco3)CS[C@H]12)c1csc(N)n1 [Ceftiofur] | 108% | 103% | 110% | 109% | 97% | 108% | 112% | 105% |
| CC(C)=CCC[C@](C)(O[C@@H]1O[C@H](CO)[C@@H](O)[C@H](O)[C@H]1O)[C@H]1CC[C@]2(C)[C@@H]1[C@H](O)C[C@@H]1[C@@]3(C)CC[C@H](O)C(C)(C)[C@@H]3[C@@H](O[C@@H]3O[C@H](CO)[C@@H](O)[C@H](O)[C@H]3O)C[C@]12C [Ginsenoside Rg1] | 95.2% and 91.8% | 101% | 96.7% | 94.4% | 97.5% | 98.4% | 99.5% | 104% |
| CC(=O)O/N=C1\C(=O)N(Cc2cc(Cl)ccc2Cl)c2ccc(Cl)cc21 | 92% and 94.5% | 85.1% | 15.6% | 91.5% | 30.4% | 90.7% | 1.27% | 9.59% |
| C=C1CCC[C@]2(C)Cc3occ(C)c3C[C@@H]12 [Atractylon] | 104% and 98.2% | 97.5% | 98.4% | 99% | 103% | 99.3% | 95% | 98% |
| COC(=O)c1ccc2c(c1)nc(NC(=O)c1ccccc1)n2CCCc1ccccc1 | 77.8% and 75.4% | 79.5% | 70.1% | 91.6% | 87.9% | 93.7% | 64.5% | 68.7% |
| CN(C)CCCn1cc(C2=C(c3c[nH]c4ccccc34)C(=O)NC2=O)c2ccccc21 | 91.2% and 78.4% | 98.8% | 82.9% | 92% | 36.4% | 32.5% | 34% | 67.1% |
| COc1ccc(CCc2nc3cc(-c4c(C)noc4C)ccc3n2C[C@H](C)N2CCOCC2)cc1Cl | 80.9% and 86.9% | 73.8% | 76.9% | 70.5% | 47.4% | 42.5% | 45.7% | 60.6% |
| CCOC(=O)c1cccc(N)c1 [Ethyl 3-Aminobenzoate methanesulfonate] | 96.7% and 92.4% | 85.1% | 87.2% | 96.5% | 88.7% | 96.5% | 94.2% | 90.7% |
| CCc1c2c(nc3ccc(O)cc13)-c1cc3c(c(=O)n1C2)COC(=O)[C@]3(O)CC | 10.1% and 21.4% | 13.4% | 5.36% | 3.23% | 1.02% | 0.95% | 0.48% | 1.9% |
| CCC/N=C1\S/C(=C\c2ccc(OC[C@H](O)CO)c(Cl)c2)C(=O)N1c1ccccc1C | 89.5% and 93.7% | 89.6% | 105% | 98.3% | 94.5% | 93.5% | 108% | 95.2% |
| O=C1NC(=NCc2cccs2)S/C1=C\c1ccc2ncccc2c1 | 92% and 98.2% | 98.2% | 50.9% | 77.9% | 37% | 41.1% | 53.8% | 57.1% |
| C[C@@H]1CC[C@@]2(NC1)O[C@H]1C[C@H]3[C@@H]4CC=C5C[C@@H](O[C@@H]6O[C@H](CO)[C@@H](O[C@@H]7O[C@@H](C)[C@H](O)[C@@H](O)[C@H]7O)[C@H](O)[C@H]6O[C@@H]6O[C@@H](C)[C@H](O)[C@@H](O)[C@H]6O)CC[C@]5(C)[C@H]4CC[C@]3(C)[C@H]1[C@@H]2C [Solamargine] | 85.3% and 85.5% | 81.8% | 51.5% | 89.6% | 81.6% | 81.6% | 91% | 87.2% |
